# A selection: hits, their analogues and other compounds. The true share with any hit is near 2.4%.
# DNA Pol III inh: inhibitors of bacterial DNA polymerase III holoenzyme; reconstituted DNA polymerase III holoenzyme replication, biochemical; hit rate 0.25% among 71,000; Potency, µM (highest dose often 57.1 µM), for inactives: at the top dose activity change, negative = inhibition; further: potency means the concentration at half of the fitted maximal effect; on the % scale 0 is the no-effect control and ±100 the full control effect
#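 Reconstituted *E. coli* holoenzyme (0.35 nM Pol III, 1 nM beta, 154 nM SSB, 2 nM primase) was preincubated with compound for 15 min at RT. Synthesis on 1.4 nM ssM13Gori ran 35 min, then was stopped with PicoGreen/EDTA and read as dsDNA fluorescence.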
# Tau fil binding: tau filament binding; P10636; Potency, µM (series often up to 57.1 µM), inactives show top-dose activity change, negative = inhibition; recombinant tau filaments, thioflavin S fluorescence, 15 h; filaments grown with octadecylsulfate alongside compound; hit rate 2% among 71,000;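 further: potency means the concentration at half of the fitted maximal effect; on the % scale 0 is the no-effect control and ±100 the full control effect; actives lower thioflavin S fluorescence by blocking filaments or displacing dye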
#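 Recombinant tau protein (human, 1 uM final) plus 30 uM ODS in HEPES pH 7.4 with NaCl, DTT and thioflavine S. Compound present from the start; fluorescence at 510 nm after 15 h, 37 C.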
# BRCT inh green: inhibitors of human BRCA1 BRCT-phosphoprotein interaction (green fluorophore) | BRCA1 BRCT-phosphopeptide binding, green fluorescence polarization | hit rate 0.05% among 75,000 | Potency, µM (titrated, usually from 76.9 µM), without a hit: at the highest dose activity change, negative = inhibition, most hits filed as inhibitors | P38398;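 further: potency means the concentration at half of the fitted maximal effect; plate controls were peptide without protein for full effect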
#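 Fluorescence polarization: His-tagged BRCT (~35 kDa BRCA1 C-terminus, 250 nM) bound to 100 nM fluorescein-labeled phosphorylated 10-aa BACH1 peptide, pH 7.3 phosphate buffer with DTT and Tween 20. Compounds incubated 12 min at room temperature; inhibition read as lowered polarization.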
# TsaE inh: inhibitors of E. coli YjeE (TsaE); purified YjeE enzyme, qHTS inhibition assay; Potency, µM; hit rate 0.05% among 71,000; AID 605
#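 Fluorescence polarization of a BODIPY Texas Red–ADP probe (2 uM) bound to purified YjeE (10 uM) was read after 15 min room-temperature incubation with compounds. Loss of polarization marks inhibitors; ADP serves as titrated control.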
# BRCT PPI red: inhibitors of human BRCA1 BRCT-phosphoprotein interaction (red fluorophore); P38398; BRCT-phosphopeptide binding, red fluorescence polarization; Potency, µM (titrated, usually from 76.9 µM), inactives show top-dose activity change, negative = inhibition, actives largely listed as inhibitors; hit rate 0.03% among 75,000; AID 892; further: on the % scale 0 is the no-effect control and ±100 the full control effect
#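 Rhodamine-labelled pBACH1 10-mer (100 nM) bound to BRCT domain (100 nM) at pH 7.3; compounds incubated 12 min room temperature, polarization read. Free peptide defines full inhibition; unlabelled decapeptide titrated as control.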
# Hsp90 Hop PPI: changes Hsp90-Hop TPR2A binding signal, up or down; AlphaScreen TPR2A-His6 binding biotin-Hsp90 C-terminal peptide; Potency, µM (top dose mostly 57 µM), for inactives: at the top dose activity change, negative = inhibition; hit rate 0.44% among 71,000; AID 595; active means well fitted curve in either direction with a large enough effect; inconclusive means small, poorly fitted or top-dose-only effect, or another doubt; further: potency means the concentration at half of the fitted maximal effect; on the % scale 0 is the no-effect control and ±100 the full control effect
# Hsp90-TPR2A inh: confirmation and counter-screen of Hsp90 TPR2A co-chaperone interaction disrupters; shares compounds with Hsp90 Hop PPI; AlphaScreen TPR2A-His6 / biotin-Hsp90 peptide binding; activity, negative = inhibition, % at 40 µM or 46 µM, hits read low; hit rate 100% among 45; AID 632;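 active means compound lowering the Hsp90 and TPR2A binding signal, whether or not the linker counterscreen also flagged it as an artifact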
# * marks the source's active call; other numbers are inactive results; i = inactive; u = inconclusive; x = not tested or not shown; + = active, no number; ! = not confirmed by another sample; [ ] = dose if it differs, or a comment. Unless noted, the call rests on the fitted dose curve; in most records, active means well fitted curve in the direction sought with a large enough effect; inconclusive means small, poorly fitted or top-dose-only effect, or another doubt; inactive means no such curve, though single readings can be large; an effect the other way counts as inactive or inconclusive.
SMILES,DNA Pol III inh,Tau fil binding,BRCT inh green,TsaE inh,BRCT PPI red,Hsp90 Hop PPI,others
CCCN1CCO[C@@H]2c3cc(O)ccc3OC[C@@H]21,-2.1%,39.8µM*,-4.2%,i,1.0%,0.1%,
CCN1C[C@]2(C)CC[C@@H](O)[C@]34[C@@H]5CC6[C@@H](OC)C[C@@](O)([C@H]5[C@@H]6O)[C@@H](C[C@@H]23)[C@H]14,-4.7%,-0.3%,-1.4%,i,0.4%,-1.8%,
O=C(O)[C@@H]1C[C@H]2C[C@@H](CP(=O)(O)O)CC[C@H]2CN1,-2.4%,31.6µM*,-1.8%,i,-0.7%,4.4%,
CCn1nc(-c2cccs2)nc2c(=O)n(C)c(=O)nc1-2,-4.1%,-8.1%,-2.2%,i,-0.4%,1.58µM*,Hsp90-TPR2A inh=+
O=C1C[C@@H]2OCC=C3CN4CC[C@]56c7ccccc7N1[C@H]5[C@@H]2[C@H]3C[C@@H]46,-5.4%,u,x,i,x,-6.3%,
N[C@]1(C(=O)O)CC[C@@H](C(=O)O)C1,-0.8%,-0.1%,x,i,x,1.1%,
CC(C)C[C@H](NP(=O)(O)O[C@@H]1O[C@@H](C)[C@@H](O)[C@@H](O)[C@H]1O)C(=O)N[C@@H](Cc1c[nH]c2ccccc12)C(=O)O,-8.1%,5.0%,-3.1%,i,1.2%,-3.0%,
Oc1ccc2c3c1O[C@@H]1c4[nH]c5c(c4C[C@@]4(O)[C@@H](C2)N(CC2CC2)CC[C@]314)C[C@]1(O)[C@@H]2Cc3ccc(O)c4c3[C@@]1(CCN2CC1CC1)[C@H]5O4,-8.8%,2.3%,2.1%,i,-0.2%,u,
CO[C@@H]([CH2][Hg])CN1C(=O)c2ccccc2S1(=O)=O.Cn1c(=O)c2nc[nH]c2n(C)c1=O,-16.6%[11.4 µM],-0.7%[11.4 µM],0.3%[15.4 µM],i,1.6%[15.4 µM],-2.5%[11 µM],
CN(C)[C@@H]1C(=O)C(C(N)=O)=C(O)[C@@]2(O)C(=O)C3=C(O)c4c(O)cccc4[C@@](C)(O)[C@H]3[C@H](O)[C@@H]12,-1.6%,-5.3%,0.9%,i,-6.3%,-6.9%,
Cc1cc(N=Nc2ccccc2C)ccc1N,9.3%,7.94µM*,0.7%,i,-0.3%,u,
CC[C@H](CO)NC(=O)[C@@H]1C=C2c3cccc4[nH]cc(c34)C[C@@H]2N(C)C1,-4.4%,20.3%,-2.6%,i,-2.6%,-11.9%,
CN1[C@@H]2CC[C@H]1CC(O[C@@H](c1ccccc1)c1ccccc1N)C2 (stereo not given in full),-3.5%,-9.0%,-1.4%,i,-1.3%,-7.9%,
CCCC[N+]1(C)[C@@H]2CC(OC(=O)[C@@H](CO)c3ccccc3)C[C@H]1[C@H]1O[C@H]12 (stereo not given in full),-4.3%,-3.7%,-3.3%,i,-1.4%,-2.3%,
COc1ccc(Cn2c(N)c(C(=O)NCc3ccco3)c3nc4ccccc4nc32)cc1,-9.9%,6.31µM*,4.2%,u,-2.7%,-10.1%,
Cn1nc(Cc2ccccc2)nc2c(=O)n(C)c(=O)nc1-2,x,x,x,x,x,x,Hsp90-TPR2A inh=+
CN(C)[C@@H]1C(=O)C(C(N)=O)=C(O)[C@]2(O)C(=O)C3=C(O)c4c(O)cccc4[C@](C)(O)[C@H]3C[C@@H]12,3.16µM*,-3.8%[11.4 µM],u,i,u,-7.5%[11 µM],
c1ccc2c(c1)-c1cccc3cccc-2c13,-2.6%,-1.1%,-4.9%,i,-2.0%,31.6µM*,
COC(=O)/C=C\C(=O)N[C@@H]1CC[C@@]2(O)[C@H]3Cc4ccc(O)c5c4[C@@]2(CCN3CC2CC2)[C@@H]1O5,-2.9%,31.6µM*,-0.1%,i,-1.8%,-0.7%,
O=C(O)CN1CCN(CC(=O)O)CC(=O)[O][Hg][O]C(=O)C1,-7.8%[11.4 µM],2.2%[11.4 µM],0.0%[15.4 µM],i,-3.9%[15.4 µM],0.9%[11 µM],
O=C(O)Cc1cccnc1C(=O)O,-1.6%,u,-1.6%,i,1.5%,7.94µM*,
